Bioassay records as filed in PubChem.
In the library only some 12% were active in any assay of this set; here they are far more common.
SARS PLpro yeast-1 – SARS-CoV PLP inhibition in yeast; S. cerevisiae expressing SARS-CoV PLpro, growth rescue; Potency, µM (highest dose often 32.9 µM), without a hit: top-dose activity, positive = growth rescue, most hits filed as activators; actives 0.19% (n = 330,000); AID 485353; calls by dose curve; further: potency means the concentration at half of the fitted maximal effect; 0% is about no effect; nearly all actives have a fitted effect of over 55% in size
Pf growth 96h – P. falciparum growth inhibition at 96 hour, primary screen for plastid delayed-death inhibitors; P. falciparum luciferase reporter growth, 96 h; Potency, µM (doses to about 28.7 µM), for inactives: at the highest dose activity change, negative = inhibition, hits mostly inhibitors; actives 6.9% (n = 320,000); AID 504834; further: potency means the concentration at half of the fitted maximal effect; on the % scale 0 is the no-effect control and ±100 the full control effect
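Compounds incubated with erythrocytes infected by luciferase-expressing P. falciparum (2% hematocrit, 0.05% parasitemia final) for 96 hours, 37 C in 5% CO2. Growth inhibition scored as decreased luciferase luminescence.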
AmpC no deterg – inhibitors of E. coli AmpC beta-lactamase without detergent; actives 0.52% (n = 330,000); P00811; Potency, µM (highest dose often 57.1 µM), for the others: at the highest dose activity change, negative = inhibition, actives largely listed as inhibitors; AmpC nitrocefin hydrolysis, absorbance 480 nm, 0.0001% Triton; AID 485341;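 further: potency means the concentration at half of the fitted maximal effect; plate controls were no compound for no effect and no enzyme for full effect; nearly all actives have a fitted effect of over 20% in size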
Target sequence (P00811 whole entry, looked up): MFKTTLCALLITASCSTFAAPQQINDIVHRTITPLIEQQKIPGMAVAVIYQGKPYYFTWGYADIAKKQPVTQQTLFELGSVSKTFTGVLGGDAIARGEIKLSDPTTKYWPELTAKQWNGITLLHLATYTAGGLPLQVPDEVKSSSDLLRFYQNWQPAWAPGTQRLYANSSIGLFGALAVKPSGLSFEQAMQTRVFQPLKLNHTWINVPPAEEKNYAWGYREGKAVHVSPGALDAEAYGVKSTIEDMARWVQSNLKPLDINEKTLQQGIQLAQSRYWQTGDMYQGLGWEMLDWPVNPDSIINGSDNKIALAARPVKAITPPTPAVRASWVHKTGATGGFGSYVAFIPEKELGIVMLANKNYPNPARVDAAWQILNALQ
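20 mM phosphate pH 7.0 + 0.01% (detergent screen) or 0.0001% Triton X-100; 5.3 nM AmpC reagent; cpd preinc 15 min RT; nitrocefin (800 uM stock) to start; A480 q20 s × 4 min; Activity was normalised to no-enzyme and no-compound control wells.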
Sm TGR inh – S. mansoni TGR enzyme inhibition; purified TGR, DTNB reduction, TNB absorbance 405 nm; Potency, µM (doses to about 114 µM), for inactives: at the top dose activity change, negative = inhibition, most hits filed as inhibitors; actives 3% (n = 360,000); further: potency means the concentration at half of the fitted maximal effect; on the % scale 0 is the no-effect control and ±100 the full control effect; nearly all actives have a fitted effect of over 60% in size
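Kinetic colorimetric format: TGR-catalysed, NADPH-driven DTNB reduction monitored via TNB absorbance. Enzyme dispensed at 20 nM; compound exposure 15 min at room temperature before reaction start.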
AmpC inh detg – AmpC beta-lactamase inhibition with detergent present; AID 485294; Potency, µM (top dose mostly 114 µM), inactives show top-dose activity change, negative = inhibition, most hits filed as inhibitors; AmpC hydrolysis of nitrocefin, absorbance 480 nm, 0.01% Triton; P00811; actives 0.041% (n = 370,000);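 further: potency means the concentration at half of the fitted maximal effect; 0% = no-compound wells and -100% = no-enzyme wells; nearly all actives have a fitted effect of over 25% in size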
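20 mM phosphate pH 7.0 + 0.01% (detergent screen) or 0.0001% Triton X-100; 5.3 nM AmpC reagent; cpd preinc 15 min RT; nitrocefin (800 uM stock) to start; A480 q20 s × 4 min; Activity was normalised to no-enzyme and no-compound control wells.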
Pf growth 48h – inhibits P. falciparum growth in the first generation, 48 h | P. falciparum luciferase growth in erythrocytes, 48 h | Potency, µM (titrated, usually from 28.7 µM), without a hit: top-dose activity change, negative = inhibition, most hits filed as inhibitors | actives 5.9% (n = 310,000); further: potency means the concentration at half of the fitted maximal effect; on the % scale 0 is the no-effect control and ±100 the full control effect
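Parasite viability was followed by luminescence of a genomically integrated firefly luciferase. Cultures held 0.1% parasitemia at 2% hematocrit (final), incubated under 5% CO2 at 37 C.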
SARS PLpro yeast-2 – Validates SARS-CoV PLpro inhibitor hits in yeast; shares compounds with SARS PLpro yeast-1; calls only; AID 652038; yeast expressing SARS-CoV PLpro, growth phenotype rescue; actives 19% (n = 1,000); call rule not given here
* marks the source's active call; other numbers are inactive results; i = inactive; ? = inconclusive; . = no result given; + = active, no number; ! = not active in a repeat; [ ] = dose if it differs, or a comment. Unless noted, the call rests on the fitted dose curve; in most records, active means well fitted curve in the direction sought with a large enough effect; inconclusive means small, poorly fitted or top-dose-only effect, or another doubt; inactive means no such curve, though single readings can be large; an effect the other way counts as inactive or inconclusive.

SMILES	SARS PLpro yeast-1	Pf growth 96h	AmpC no deterg	Sm TGR inh	AmpC inh detg	Pf growth 48h	SARS PLpro yeast-2
Cc1cc(=O)[nH]c(N/N=C/c2c(O)n(-c3ccccc3)c(=O)c3ccccc23)n1	?	-21%	-22%	-4%	?	-25%	i
Cc1cc(=O)[nH]c(N/N=C/c2ccccn2)n1	?	?	-3%	-2%	-7%	2.9µM*	i
CCOC(=O)c1[nH]c2ccc(Cl)cc2c1NC(=O)c1nonc1C	?	74%	-9%	0%	-1%	-2%	+
Cc1c(C(=O)NCCc2ccccc2)oc2ccccc12	-2%	-9%	-20%	5%	?	245%	.
Cc1cccc(NC(=O)[C@H](NC(=O)[C@@H]2Cc3ccccc3CN2)c2ccccc2)c1	0%	?	4%	-2%	4%	-14%	.
CCc1cccc(C)c1NC(=O)COCc1cc(-c2ccc3c(c2)OCO3)on1	.	.	.	-2%	-7%	.	.
O=C(CN1C(=O)C(=O)N(Cc2ccco2)C1=O)NC1CCCCC1	0%	-2%	-11%[11.4 µM]	-1%	-15%	13%	.
O=C(O)CCC(=O)Nc1ccccc1C(=O)NCCc1ccccc1	4µM*	125%	-15%	-1%	-16%	60%	i
Cc1ccc(C)c(N(C(=O)Cc2cccs2)C(C(=O)NC2CCCC2)c2ccc(C)o2)c1 (centres undefined)	2%	-12%	?	-3%	2%	?	.
COC(=O)CSc1nc(N2CCOCC2)c2c(c1C#N)CC(C)(C)OC2	0%	32%	68%	23%	12%	26%	.
Cc1ccc(C(C(=O)NCc2ccccc2)N(Cc2cccs2)C(=O)c2ccc3c(c2)OCCO3)cc1 (centres undefined)	?	?	-18%	-13%	?	?	i
COc1ccc(Cl)cc1NS(=O)(=O)c1cn(C)nc1C	?	17%	3%	-1%	5%	2%	i
O=C(CSc1cccc[n+]1[O-])Nc1cccc(Oc2ccccc2)c1	?	28%	56%	7%	-7%	10%	i
Nc1c(C(=O)N2CCOCC2)sc2nc(N3CCOCC3)c3c(c12)CCCC3	1%	4%	16%	-17%	-2%	?	.
Cc1onc(-c2ccccc2)c1C(=O)NC(=S)NNC(=O)c1ccncc1	13µM*	10µM*	-28%	-15%	-3%	?	i
CCSc1nnc(NC(=O)C(Cc2ccccc2)n2cccc2)s1 (centres undefined)	?	?	-24%	-31%	-16%	.	i
C/C(=N\NC(=S)NC1CCCCC1)c1ccccc1	7.9µM*	?	0%	3%	11%	4.1µM*	+
Cc1ccccc1OCCNc1cc(N2CCN(CCO)CC2)ccc1[N+](=O)[O-]	-4%	7%	109%	-4%	-14%	?	.
Cn1nnnc1SCC(=O)N1CCOCC1	-1%	?	-17%	0%	-3%	7%	.
CCOC(=O)c1nn(-c2ccc(Cl)cc2)c2nc(Nc3ccccc3)cc(=O)n12	?	.	29%	1%	-2%	?	i
O=C(N/N=C/c1ccc(O)c([N+](=O)[O-])c1)C1CC1(c1ccccc1)c1ccccc1 (centres undefined)	-2%	336%	-50%	-9%	-2%	?	.
O=C(O)CCNC(=O)/C(=C/c1ccco1)NC(=O)c1ccco1	7%	?	-12%	-24%	-21%	-6%	.
CCCC(C(=O)O)N1C(=O)/C(=C/c2cccn2C)SC1=S (centres undefined)	?	-9%	0%	-19%	1%	11%	i
Cc1ncc(CO)c(/C=N/NC(=S)Nc2ccc(F)cc2)c1O	5.6µM*	13µM*	-33%	-22%	?	-102%	i
O=C(CNC(=O)/C(=C\c1ccc(Br)cc1)NC(=O)c1ccccc1)OCc1ccccc1	-6%	4%	-41%	9%	-12%	11%	.
SMILES	SARS PLpro yeast-1	Pf growth 96h	AmpC no deterg	Sm TGR inh	AmpC inh detg	Pf growth 48h	SARS PLpro yeast-2
Cn1c2cc(C#N)sc2c2cnn(Cc3ccc(F)cc3)c(=O)c21	5.6µM*!	4%	-23%	9%	?	1%	i
O=c1c2cc3c(cc2n(Cc2cccc(F)c2)c(=O)n1Cc1nc(-c2ccccc2)no1)OCO3	.	.	.	-2%	3%	.	.
COc1cccc(C(=O)Nc2nc(-c3ccccc3)c(-c3ccccc3)o2)c1	?	-29%	-9%	1%	?	-24%	+
CCc1nn(C(C)C(=O)NCCN2CCN(c3cccc(C)c3C)CC2)c(=O)c2cc3occc3n12 (centres undefined)	1%	0%	135%	-2%	-7%	0%	.
COc1cc(CNc2ccc(N3CCOCC3)cc2)cc(Br)c1OC	0%	14%	-2%[2.29 µM]	-18%	-7%	-3%	.
CCCCNC(=O)c1nn(-c2ccc(C)cc2)c(=O)n(C)c1=O	.	.	.	6%	2%	.	.
CCOc1ccccc1NC1=C(Cl)C(=O)N(c2ccc(OC)cc2)C1=O	-30%	35%	-29%	-27%	-5%	-4%	.
Cc1cc(C)cc(C(=O)N(c2ccccn2)C(C)c2ccco2)c1 (centres undefined)	?	-20%	11%	-14%	1%	.	i
CCOC(=O)c1c(C)n(C)c2c1cc(OC(C)=O)c1ccccc12	-1%	66%	-42%	2%	-6%	40%	.
CCCC(C)NC(=O)Cn1c(=O)c2c(ncn2CCC(C)C)n(Cc2ccccc2)c1=O (centres undefined)	1%	?	0%	5%	-2%	?	.
O=C(CCCOC(=O)c1ccc(O)cc1O)c1ccccc1	-3%	-19%	-21%	-5%	4%	7%	.
O=C(N/N=C/c1c(O)n(-c2ccc(Cl)cn2)c(=O)c2ccccc12)c1ccncc1	13µM*	-17%	-14%	-6%	-9%	-7%	i
Cc1ccnc(SC2CC(=O)N(c3ccc(F)cc3)C2=O)n1 (centres undefined)	-1%	-11%	-11%	?	-1%	7%	.
O=C1C=CC(=O)N1Nc1ccc(Br)cc1	?	-3%	5%	-2%	-14%	7%	i
CCC(=O)N1CCc2cc(Br)cc(S(=O)(=O)CCC(=O)NCc3cccc(OC)c3)c21	.	.	.	?	0%	.	.
Cc1ccc(-c2nc3ccccc3c(=O)n2-c2cc(C)ccn2)cc1	4µM*	7%	9%	-1%	-3%	-7%	i
COCc1cc(C2C(C(=O)c3ccco3)=C(O)C(=O)N2CCOCCO)ccc1O (centres undefined)	2.8µM*	85%	-10%	0%	?	6%	i
